From PMC5540273 (PLoS ONE, 2017) come the findings set out here.

Some test systems named below: KIT-autoinhibited; KIT; LATS1; LATS2; LCK; LIMK1; LIMK2; LRRK2; LTK; LYN; MAK; MAP3K15; MAP3K1; MAP3K2; MAP3K3; MAP3K4.
Settings in all cases: concentration: 1 μM, replicates: in singlicate; n = 1
In the next experiment the test system is T1, JNK3.
T1 construct: gene MAPK10

The test system of the next experiment is T2, LKB1.
T2 construct: gene STK11

The test system of the next experiment is T3, LOK.
T3 construct: gene STK10

For another experiment, the system named is T4, LZK.
T4 construct: gene MAP3K13

Molecules are shown by their SMILES.
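Note: KINOMEscan kinase panel screen.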

For the compound `CC[C@@H]1CO[C@H](C(=O)Nc2ccccc2)CN1c1cc(-c2ccc3c(N)n[nH]c3c2)nc(NC)n1` [GSK2376236], the “%Inh” value in the experiment with JNK3 was found to be 0%; in the experiment with KIT-autoinhibited, 0%; in the experiment on KIT, 17%; in the experiment on LATS1, 0%; in the experiment with LATS2 it was 0%; in the experiment with LCK, 30%. In addition, the “%Inh” value turned out to be 1% in the experiment on LIMK1; 9% in the experiment with LIMK2; 5% with LKB1; 0% in the experiment on LOK; 0% with LRRK2; 5% in the experiment with LTK. Besides, the “%Inh” value in the experiment with LYN came out at 0%; in the experiment with LZK, 0%; in the experiment on MAK, 21%; in the experiment on MAP3K15 it was 0%; in the experiment with MAP3K1, 21%; with MAP3K2, 0%. Moreover, the “%Inh” value with MAP3K3 and with MAP3K4 was 0% throughout.
In the case of `COc1ccc(CSc2nnc(-c3ccc4c(c3)CCO4)o2)cc1`, the “%Inh” value in the experiment on JNK3, in the experiment on KIT-autoinhibited, in the experiment on KIT, in the experiment with LATS1, with LATS2 and with LCK was 0% in each case. Moreover, the “%Inh” value with LIMK1 was 0%; with LIMK2, 0%; with LKB1 it was 6%; in the experiment on LOK, 0%; with LRRK2, 0%; in the experiment with LTK, 0%. The “%Inh” value in the experiment on LYN is listed as 0%; with LZK, 3%; in the experiment with MAK, 0%; with MAP3K15, 0%; in the experiment with MAP3K1, 0%; in the experiment on MAP3K2 it was 0%. Besides, the “%Inh” value in the experiment on MAP3K3 was 0%; in the experiment on MAP3K4 it was 8%.
For the compound `COc1ccc(CSc2nnc(-c3ccc4nccn4c3)o2)cc1C(F)(F)F`, the “%Inh” value is 0% with JNK3; 10% with KIT-autoinhibited; 0% in the experiment with KIT; 24% in the experiment on LATS1; 23% in the experiment with LATS2; 4% in the experiment with LCK. In addition, the “%Inh” value in the experiment on LIMK1 worked out at 0%; in the experiment with LIMK2, 0%; in the experiment with LKB1 it was 6%; with LOK, 3%; in the experiment with LRRK2 it was 0%; in the experiment on LTK, 0%. In addition, the “%Inh” value with LYN is listed as 7%; in the experiment with LZK it was 18%; with MAK, 0%; in the experiment on MAP3K15, 13%; in the experiment with MAP3K1, 15%; in the experiment on MAP3K2, 30%. Moreover, the “%Inh” value in the experiment with MAP3K3 is 9%; in the experiment on MAP3K4, 12%.
Regarding `CC(C)c1cc(-c2ccc3c(N)n[nH]c3c2)nc(N)n1` [GSK2250882], the “%Inh” value was 8% in the experiment on JNK3; 0% in the experiment on KIT-autoinhibited; 9% in the experiment on KIT; 0% in the experiment on LATS1; 0% with LATS2; 9% with LCK. Further, the “%Inh” value came to 0% in the experiment on LIMK1; 0% in the experiment on LIMK2; 14% in the experiment with LKB1; 0% with LOK; 0% in the experiment with LRRK2; 0% in the experiment on LTK. The “%Inh” value in the experiment with LYN is recorded as 0%; in the experiment on LZK, 0%; in the experiment on MAK it was 0%; in the experiment on MAP3K15, 0%; with MAP3K1, 0%; in the experiment on MAP3K2 it was 2%. In addition, the “%Inh” value in the experiment with MAP3K3 was 2%; with MAP3K4 it was 1%.
Regarding `CNCc1ccc2nc(NC(=O)c3ccc(C(C)(C)C)cc3)cn2c1`, the “%Inh” value with JNK3 was determined as 14%; in the experiment with KIT-autoinhibited, 20%; with KIT it was 69%; in the experiment on LATS1 it was 2%; with LATS2, 6%; with LCK it was 2%. The “%Inh” value was found to be 5% in the experiment with LIMK1; 0% in the experiment on LIMK2; 31% in the experiment on LKB1; 0% in the experiment on LOK; 10% in the experiment on LRRK2; 12% with LTK. For the same compound, the “%Inh” value amounted to 0% in the experiment on LYN; 0% in the experiment with LZK; 15% with MAK; 98.9% with MAP3K15; 19% in the experiment on MAP3K1; 21% in the experiment with MAP3K2. The “%Inh” value in the experiment on MAP3K3 was 0%; in the experiment with MAP3K4, 4%.
On to `O=C(Nc1n[nH]c2nc(-c3cccs3)c(Br)cc12)C1CC1` [SB-735297], for which the “%Inh” value is 9% in the experiment with JNK3; 0% with KIT-autoinhibited; 5% in the experiment with KIT; 11% in the experiment on LATS1; 3% in the experiment on LATS2; 16% with LCK. Moreover, the “%Inh” value is listed as 26% with LIMK1; 0% in the experiment with LIMK2; 0% in the experiment on LKB1; 18% in the experiment on LOK; 0% in the experiment with LRRK2; 0% with LTK. The “%Inh” value is given as 15% with LYN; 0% in the experiment with LZK; 34% in the experiment with MAK; 41% in the experiment with MAP3K15; 12% in the experiment with MAP3K1; 7% with MAP3K2. For the same compound, the “%Inh” value with MAP3K3 is recorded as 36%; with MAP3K4, 19%.
In the case of `COc1ccc(Nc2nccc(N3CCC(NC(=O)C(C)c4ccc(Cl)cc4)C3)n2)cc1` (stereo not shown) [GSK1379735], the “%Inh” value is recorded as 0% in the experiment on JNK3; 5% in the experiment with KIT-autoinhibited; 31% in the experiment with KIT; 4% in the experiment on LATS1; 0% in the experiment on LATS2; 33% with LCK. For the same compound, the “%Inh” value is reported as 19% in the experiment on LIMK1; 0% in the experiment with LIMK2; 0% in the experiment on LKB1; 0% in the experiment with LOK; 51% in the experiment with LRRK2; 61% in the experiment on LTK. Also, the “%Inh” value with LYN is 0%; with LZK, 0%; with MAK, 9%; with MAP3K15 it was 11%; with MAP3K1, 5%; in the experiment on MAP3K2 it was 0%. Also, the “%Inh” value came out at 0% in the experiment on MAP3K3 and 16% in the experiment on MAP3K4.
In the case of `Cc1ccccc1Cn1ccn2c(=O)cc(N3CCOCC3)nc12` [GSK2269905], the “%Inh” value in the experiment with JNK3 is given as 1%; in the experiment on KIT-autoinhibited, 1%; with KIT, 14%; with LATS1, 0%; in the experiment on LATS2, 0%; with LCK, 16%. Moreover, the “%Inh” value in the experiment on LIMK1 stood at 18%; with LIMK2 it was 0%; in the experiment with LKB1, 0%; in the experiment on LOK, 0%; with LRRK2, 0%; in the experiment on LTK, 0%. The “%Inh” value with LYN was 0%; with LZK it was 0%; in the experiment with MAK, 0%; with MAP3K15 it was 0%; in the experiment on MAP3K1 it was 2%; in the experiment on MAP3K2 it was 0%. Also, the “%Inh” value was 0% with MAP3K3 and 30% with MAP3K4.
Regarding `Nc1ncnc2occ(-c3ccc4c(c3)CCN4C(=O)Cc3cc(F)ccc3F)c12` [GSK2645446], the “%Inh” value turned out to be 0% with JNK3; 0% with KIT-autoinhibited; 66% in the experiment on KIT; 0% in the experiment on LATS1; 19% in the experiment on LATS2; 5% with LCK. In addition, the “%Inh” value is 0% with LIMK1; 22% in the experiment with LIMK2; 0% in the experiment with LKB1; 33% in the experiment with LOK; 0% in the experiment on LRRK2; 0% with LTK. Moreover, the “%Inh” value is 0% in the experiment with LYN; 0% with LZK; 0% in the experiment with MAK; 0% in the experiment on MAP3K15; 0% in the experiment on MAP3K1; 6% in the experiment with MAP3K2. Also, the figures for the “%Inh” value in the experiment on MAP3K3 and with MAP3K4 were 0% and 50%, respectively.
As to `Nc1nccc(-c2c(-c3ccc(F)cc3)ncn2C2CCN(Cc3ccccc3)CC2)n1` [SB-219980], the “%Inh” value is on record as 95.4% in the experiment with JNK3; 0% in the experiment on KIT-autoinhibited; 0% with KIT; 13% with LATS1; 0% in the experiment on LATS2; 0% with LCK. Besides, the “%Inh” value is reported as 13% with LIMK1; 0% with LIMK2; 36% in the experiment on LKB1; 18% in the experiment on LOK; 0% in the experiment with LRRK2; 11% in the experiment with LTK. The “%Inh” value is recorded as 0% in the experiment on LYN; 0% in the experiment on LZK; 0% in the experiment on MAK; 0% in the experiment with MAP3K15; 0% in the experiment with MAP3K1; 29% in the experiment on MAP3K2. Besides, the “%Inh” value with MAP3K3 and with MAP3K4 was 0% throughout.
As to `COC(=O)c1cccc(NC(=O)NC2CCN(c3ccnc(Nc4ccc(F)cc4)n3)C2)c1` (stereo not shown) [GSK1379725], the “%Inh” value in the experiment on JNK3 was determined as 17%; in the experiment with KIT-autoinhibited, 0%; in the experiment on KIT it was 44%; in the experiment on LATS1, 0%; in the experiment on LATS2, 0%; with LCK it was 0%. Besides, the “%Inh” value is on record as 0% in the experiment on LIMK1; 0% in the experiment on LIMK2; 0% in the experiment on LKB1; 0% with LOK; 5% in the experiment on LRRK2; 17% in the experiment on LTK. Also, the “%Inh” value was determined as 0% in the experiment on LYN; 6% in the experiment on LZK; 16% in the experiment with MAK; 0% in the experiment on MAP3K15; 8% in the experiment with MAP3K1; 11% in the experiment with MAP3K2. Besides, the “%Inh” value in the experiment on MAP3K3 was 0%; with MAP3K4 it was 24%.
